Bioassay records as filed in PubChem BioAssay.
Gli-Sufu block: blocks Gli-Sufu signaling in a luciferase reporter. inhibition, % at 5 µM. Sufu-KO-LIGHT fibroblasts, Gli luciferase reporter luminescence. 340,000 compounds, 0.74% hits;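 active means inhibition above about 55%, limit read from the data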
CSC inhib: blocks cancer stem cells; cancer stem cell-like cells viability, luminescence; inhibition, % at 7.5 µM; 300,000 compounds, 1.1% hits; in the data active means inhibition above about 75%; inconclusive means no clear call, values can overlap the other calls; tested in HMLE shEcad cells
aSyn UTR inh: 5' untranslated region of α-synuclein, MLPCN primary screen | alpha-synuclein 5'UTR reporter, inhibitor activity | inhibition, % (tested at 7.5 µM) | 300,000 compounds, 0.82% hits; in the data active means inhibition above about 60%; inconclusive means no clear call, values can overlap the other calls;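 further: H4 neuroglioblastoma cells stably carrying SNCA 5'UTR luciferase fusion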
697 NFkB inh: inhibitors of the PMA/ionomycin-induced NF-kB reporter in 697 B cells. 697 B-cell NF-kB luciferase reporter, 16 h. inhibition, % at 4 µM. 330,000 compounds, 0.33% hits. AID 435022; in the data active means inhibition above about 35%
Jurkat NFkB inh: inhibitors of the PMA/ionomycin-induced NF-kB reporter in Jurkat cells; PMA/ionomycin-induced NF-kB luciferase reporter, luminescence; inhibition, % at 4 µM; 330,000 compounds, 0.53% hits; in the data active means inhibition above about 50%
Mdm2 MdmX PPI: human Mdm2/MdmX binding inhibition. SaOS-2 split-luciferase Mdm2/MdmX complementation, luminescence. inhibition, % at 8 µM. 330,000 compounds, 3% hits;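 active means inhibition of at least 50% at 8 µM in the primary screen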
Target sequence (O15151 whole entry, looked up): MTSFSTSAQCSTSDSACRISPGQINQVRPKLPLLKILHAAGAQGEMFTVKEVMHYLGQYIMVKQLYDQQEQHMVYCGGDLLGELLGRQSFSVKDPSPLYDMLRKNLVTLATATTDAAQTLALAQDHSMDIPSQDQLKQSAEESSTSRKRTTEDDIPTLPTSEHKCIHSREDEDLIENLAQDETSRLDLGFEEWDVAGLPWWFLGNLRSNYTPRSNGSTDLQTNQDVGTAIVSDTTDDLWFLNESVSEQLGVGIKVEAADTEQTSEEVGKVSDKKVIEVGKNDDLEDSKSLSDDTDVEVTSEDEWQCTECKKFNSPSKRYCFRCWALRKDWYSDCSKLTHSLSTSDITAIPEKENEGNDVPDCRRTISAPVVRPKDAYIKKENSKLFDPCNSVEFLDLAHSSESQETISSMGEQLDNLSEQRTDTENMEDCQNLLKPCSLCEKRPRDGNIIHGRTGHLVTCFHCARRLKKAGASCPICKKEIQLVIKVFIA
Target sequence (Q00987 whole entry, looked up): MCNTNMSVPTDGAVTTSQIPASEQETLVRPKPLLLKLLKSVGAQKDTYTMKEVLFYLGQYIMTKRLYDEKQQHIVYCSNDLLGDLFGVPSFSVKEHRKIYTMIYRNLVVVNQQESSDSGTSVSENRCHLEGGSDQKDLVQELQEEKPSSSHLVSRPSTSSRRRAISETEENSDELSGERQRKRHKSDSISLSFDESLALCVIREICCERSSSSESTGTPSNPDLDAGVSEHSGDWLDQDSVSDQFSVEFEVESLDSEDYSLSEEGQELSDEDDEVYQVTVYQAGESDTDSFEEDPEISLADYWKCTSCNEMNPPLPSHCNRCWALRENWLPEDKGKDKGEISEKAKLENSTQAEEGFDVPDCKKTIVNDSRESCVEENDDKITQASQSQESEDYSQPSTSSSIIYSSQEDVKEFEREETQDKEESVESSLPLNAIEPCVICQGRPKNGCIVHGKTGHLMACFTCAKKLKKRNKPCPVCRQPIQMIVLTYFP
Mdm2 MdmX conf: human Mdm2/MdmX binding inhibition, confirmed | luminescent assay | inhibition, % at 8 µM | 10,000 compounds, 55% hits | shares compounds with Mdm2 MdmX PPI; in the data active means inhibition above about 40%
FLuc counter: inhibits full-length luciferase, flagging false Mdm2/MdmX hits | 6,200 compounds, 77% hits | inhibition, % at 8 µM | SaOS-2 full-length luciferase counterscreen, luminescence | shares compounds with Mdm2 MdmX PPI | AID 504607;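 active means mean inhibition at 8 µM reaching about 37%, which flags the compound as non-specific, limit read from the data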;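 further: p53-null SaOS-2 cells with luciferase driven by a doxycycline-inducible promoter; compound on cells about two nights before reading with doxycycline added after day one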
Each line names hits and unclear results; the compound was inactive in the other large screens (follow-up assays come after a bar, where shown). An excerpt weighted towards active compounds, which were near 4.5% of everything screened.

CCN(CC)C(=O)c1sc(NC(=O)Cc2cccs2)c(C#N)c1C	none
COc1cccc(/C=N/NC(=O)c2nc(-c3ccccc3)cc(-c3ccccc3)n2)c1O	Mdm2 MdmX PPI 51 | Mdm2 MdmX conf inactive
N=c1c(C(=O)NC2CCCCC2)cc2c(=O)n3ccccc3nc2n1Cc1ccccc1	none
C=CC[C@@H](CC(=O)N(CCO)Cc1ccccc1)C(=O)N[C@@H](COC(=O)[C@H](CC=C)CC(=O)OC(C)(C)C)Cc1c[nH]c2ccccc12	none (no result: CSC inhib, aSyn UTR inh)
COc1ccc(-c2csc(NC(=S)NC(=O)/C=C/c3ccccc3)n2)cc1Br	Mdm2 MdmX PPI 55.2 | Mdm2 MdmX conf inactive
CCCCNC(=O)CN(c1cccc(Br)c1)S(C)(=O)=O	none (no result: aSyn UTR inh)
Cc1cccn2c(=O)c(C=NCCO)c(NCc3ccco3)nc12	none
CCCCN(CC)CCNC(=S)Nc1ccc2nc(N3CCN(C)CC3)cc(C)c2c1	Mdm2 MdmX PPI 66.7 | Mdm2 MdmX conf 44.7 | FLuc counter 74.7
O=C(c1cccs1)c1no[n+]([O-])c1C(=O)c1cccs1	aSyn UTR inh 63, Mdm2 MdmX PPI 95 | Mdm2 MdmX conf inactive
CCc1ccc(S(=O)(=O)/N=C2\C=C(Nc3ccc(C(=O)O)cc3)C(=O)c3ccccc32)cc1	Mdm2 MdmX PPI 80 (no result: CSC inhib) | Mdm2 MdmX conf 52 | FLuc counter inactive
Cc1ccccc1C(=O)N1CCN(c2ncnc3c2cnn3-c2ccccc2)CC1	none
COc1ccc(/C=C2/SC(=O)N(CCC(=O)Nc3ccccc3)C2=O)cc1OC	Mdm2 MdmX PPI 74.9 | Mdm2 MdmX conf inactive | FLuc counter 81.8
Cc1cc(=O)[nH]c2cc(O)ccc12	none
Cc1cccc(CNC(=O)CCc2nnc(C3CCCCC3)o2)c1	none
COc1ccc(NC(=O)Nc2cc(C)ccn2)cc1	none (no result: CSC inhib, aSyn UTR inh, 697 NFkB inh, Jurkat NFkB inh, Mdm2 MdmX PPI)
CN(C)c1ccc(CNCCC(Cc2ccccc2)c2ccco2)cc1 (stereo not drawn)	Mdm2 MdmX PPI 52.3 | Mdm2 MdmX conf inactive
COc1ccc(-c2csc(NC(C)=O)n2)cc1OC	none
O=S(=O)(Cc1ccccc1)NCC1CCCN(Cc2ccc3nonc3c2)C1 (stereo not drawn)	none
O=C(Nc1cccc2[nH]ncc12)c1ccc(F)cc1	Mdm2 MdmX PPI 60 | Mdm2 MdmX conf 74 | FLuc counter inactive
O=[N+]([O-])c1cccc(/C=N/Nc2cc(Cl)nc(-c3ccccc3)n2)c1	Mdm2 MdmX PPI 66 | Mdm2 MdmX conf inactive
CC(C)(C)SCCNS(=O)(=O)c1ccc(C#N)cc1	none
CCOC(=O)c1sc(NC(=O)COC(=O)C(CCSC)NC(C)=O)nc1C (stereo not drawn)	none
Cc1ccc(C)c2sc(N3CCN(C(=O)c4ccc([N+](=O)[O-])o4)CC3)nc12	Mdm2 MdmX PPI 90 | Mdm2 MdmX conf 51 | FLuc counter 55
O=C(Nc1ccccc1SCC1CSc2nc3ccccc3c(=O)n21)c1ccccc1 (stereo not drawn)	none
CCOC(=O)c1c(C)[nH]c(C(=O)N/N=C/c2cccc(OC)c2)c1C	Mdm2 MdmX PPI 53 | Mdm2 MdmX conf inactive
COc1ccccc1Cn1nc(C(=O)O)c2ccccc2c1=O	none
O=C(Nc1cccc(S(=O)(=O)NCc2ccco2)c1)c1cc(-c2ccccc2)nc2ccccc12	Mdm2 MdmX PPI 52 | Mdm2 MdmX conf inactive
COc1cc2nc(C3CCC3)n(NC(=O)c3ccco3)c(=O)c2cc1OC	none
Cc1ccc(Cc2cnc(NC(=O)C3CCCO3)s2)cc1 (stereo not drawn)	none
CCc1cc(C(=O)N2CCCC(CNC(=O)c3ccc(-c4ccccc4)cc3)C2)no1 (stereo not drawn)	none
C[C@@H]1CC=C[C@@H]2[C@H]1C(=O)N(Cc1ccccc1)[C@H]2c1cccc(Br)c1	Mdm2 MdmX PPI 65 (no result: CSC inhib, aSyn UTR inh, Jurkat NFkB inh) | Mdm2 MdmX conf inactive
COc1ccc(-n2ncc3c(N4CCN(Cc5ccccc5)CC4)ncnc32)cc1	Mdm2 MdmX PPI 85 | Mdm2 MdmX conf 64 | FLuc counter 77
COc1ccc(S(=O)(=O)Nc2ccc3c(c2)C(=O)N([C@H](C)CO)C[C@H](C)[C@@H](CN(C)S(=O)(=O)c2ccc(F)cc2)O3)cc1	none (no result: aSyn UTR inh)
O=c1c2ccccc2nnn1CSc1nnc2sc3ccccc3n12	Mdm2 MdmX PPI 52.6 (no result: Gli-Sufu block) | Mdm2 MdmX conf 54.4 | FLuc counter 113.2
Cc1ccc(C(=O)C[n+]2ccc(Cc3ccccc3)cc2)cc1	aSyn UTR inh inconclusive, Mdm2 MdmX PPI 52 | Mdm2 MdmX conf 44 | FLuc counter 63
Nc1nnnn1-c1cccc([N+](=O)[O-])c1	none (no result: CSC inhib, aSyn UTR inh, 697 NFkB inh, Jurkat NFkB inh, Mdm2 MdmX PPI)
COC(=O)c1ccc(NC(=O)C(=O)c2cn(CC(=O)N3CCOCC3)c3ccccc23)cc1	Mdm2 MdmX PPI 54.6 | Mdm2 MdmX conf inactive
CC(=O)NC(c1cc(Cl)c2cccnc2c1O)C(C)C (stereo not drawn)	Mdm2 MdmX PPI 66 (no result: aSyn UTR inh) | Mdm2 MdmX conf 43 | FLuc counter 37
O=S(=O)(c1cccc(COc2c(Cl)cccc2Cl)c1)N1CCOCC1	none
COc1ccc(OC)c(Nc2nc(N)c([N+](=O)[O-])c(NCc3ccccc3)n2)c1	Mdm2 MdmX PPI 85.0 | Mdm2 MdmX conf inactive
COc1ccc2c(c1)-c1c(sn(-c3ccc(OC)c(OC)c3)c1=S)C(C)(C)N2	Mdm2 MdmX PPI 54.5 | Mdm2 MdmX conf inactive
CCN1CCN(C(=O)/C=C/c2ccc(F)cc2)CC1	none
CCN(CC)CCCCN1c2ccccc2Sc2ccccc21	Mdm2 MdmX PPI 59.3 | Mdm2 MdmX conf inactive
COc1ccc(C(CCNCc2ccc(OC(C)C)cc2)C(C)C)cc1 (stereo not drawn)	Mdm2 MdmX PPI 85 | Mdm2 MdmX conf inactive | FLuc counter 71
O=C1c2ccccc2-c2n[nH]c(=O)c3ccc(N4CCCCC4)c1c23	Mdm2 MdmX PPI 52 | Mdm2 MdmX conf inactive
COc1ccc(-c2ccccc2[C@H]2[C@@H]3C=CC[C@@H](C)[C@@H]3C(=O)N2Cc2ccccc2)cc1	Mdm2 MdmX PPI 69 (no result: CSC inhib, aSyn UTR inh, Jurkat NFkB inh) | Mdm2 MdmX conf inactive
COc1ccc(C(=O)C(CN2CCOCC2)c2ccccc2)cc1 (stereo not drawn)	Mdm2 MdmX PPI 80 | Mdm2 MdmX conf 81 | FLuc counter inactive
COCCNC(=O)COc1cccc2c1OC(C)(C)C2	none
CCCCOc1ccc(-c2c(C#N)c(N)nc(SCC(N)=O)c2C#N)cc1	Mdm2 MdmX PPI 55 | Mdm2 MdmX conf inactive
CCNC(=O)c1c(O)c2ccccc2[nH]c1=O	Mdm2 MdmX PPI 75.9 | Mdm2 MdmX conf 53.0 | FLuc counter 76.2
COc1cc(C(CCN2CCOCC2)c2c(OC)cc(OC)c3c(-c4ccccc4)cc(=O)oc23)cc(OC)c1OC (stereo not drawn)	none (no result: CSC inhib, aSyn UTR inh, Jurkat NFkB inh)
COc1ccc(C(=O)NCCCNC(=O)c2cccnc2)cc1OC	none (no result: CSC inhib)
